Assay results from ChEMBL document CHEMBL3988442, “University of Dundee, Small-Polar-MMV Screening Library” (2021).

Columns and labels:
[1] = molecular target: T1, Aspartate--tRNA(Asp/Asn) ligase (Mycobacterium tuberculosis (strain ATCC 25618 / H37Rv)) (UniProt P9WFW3); assay: Assay for Asp RNA synthetase-1 from Mycobacterium tuberculosis; format: functional; design: scale not given: direction of the effect not stated beside the values; details: 30 µM; also: in the data most compounds retested in dose-response had high values
T1 sequence (whole entry): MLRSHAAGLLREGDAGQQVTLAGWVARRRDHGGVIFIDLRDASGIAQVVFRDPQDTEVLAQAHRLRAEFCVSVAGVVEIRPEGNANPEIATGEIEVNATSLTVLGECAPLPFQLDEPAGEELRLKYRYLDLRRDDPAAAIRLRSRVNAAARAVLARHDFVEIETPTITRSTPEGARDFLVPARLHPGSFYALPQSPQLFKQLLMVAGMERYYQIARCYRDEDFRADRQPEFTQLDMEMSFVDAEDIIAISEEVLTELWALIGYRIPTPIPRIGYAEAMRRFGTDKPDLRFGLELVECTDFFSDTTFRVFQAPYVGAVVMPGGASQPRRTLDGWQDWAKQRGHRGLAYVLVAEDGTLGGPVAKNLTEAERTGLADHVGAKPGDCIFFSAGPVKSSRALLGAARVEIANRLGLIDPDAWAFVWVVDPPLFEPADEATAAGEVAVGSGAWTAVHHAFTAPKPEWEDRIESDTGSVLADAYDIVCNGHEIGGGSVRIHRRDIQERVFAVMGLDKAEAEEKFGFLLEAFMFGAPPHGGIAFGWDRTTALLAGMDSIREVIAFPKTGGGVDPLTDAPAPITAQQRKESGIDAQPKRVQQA

[2] = molecular target: Shiga toxin 2 (Escherichia coli O157:H7) (UniProt P09385+P09386); assay: E. coli 0.157:H7 Shiga Toxin SOP - stx2 screening assay; format: functional; design: scale not given: direction of the effect not stated beside the values; details: 30 µM

## Cn1ncc2c(=O)[nH]c(CN3CCC(Cc4ccccc4)CC3)nc21
[1]
  Percent Effect: -5.37%
[2]
  Percent Effect: 0.0557%

## CN(Cc1ccsc1)C(=O)c1cc2c([nH]c1=O)CCCC2=O
[1]
  Percent Effect: -1.51%
[2]
  Percent Effect: 12.2%

## COc1ccc(-c2cc(C3CCCCCN3S(=O)(=O)N(C)C)on2)cc1 (stereo not drawn)
[1]
  Percent Effect: -5.4%
[2]
  Percent Effect: -17.1%

## Cc1cc(NC(=O)NCC2CCOC2)no1 (stereo not drawn)
[1]
  Percent Effect: -7.54%
[2]
  Percent Effect: -24.3%

## COc1ccc(NC(=O)NC(C)c2nc[nH]n2)cc1 (stereo not drawn)
[1]
  Percent Effect: -1.71%
[2]
  Percent Effect: 5.29%

## Cc1cn2c(n1)CCC(NC(=O)c1cc(Br)cn1C)C2 (stereo not drawn)
[1]
  Percent Effect: -1.87%
[2]
  Percent Effect: -34.8%

## CC(NC(=O)c1cccs1)C(=O)NCc1ccccc1CN1CCCC1 (stereo not drawn)
[1]
  Percent Effect: -4.19%
[2]
  Percent Effect: -31.6%

## COc1c(CNC(c2nccn2C)C(C)C)c(C)nn1C (stereo not drawn)
[1]
  Percent Effect: 0.122%
[2]
  Percent Effect: 16.3%

## Cc1noc(Cl)c1CC(=O)N1CCCC(n2cccn2)C1 (stereo not drawn)
[1]
  Percent Effect: 2.08%
[2]
  Percent Effect: 32.6%

## Cc1nc(C)n(CC2CN(CCc3ccncc3)CCO2)n1 (stereo not drawn)
[1]
  Percent Effect: 1.98%
[2]
  Percent Effect: -14.2%

## COCCN1CC[C@@H](O)[C@@H]1Cc1ccccc1
[1]
  Percent Effect: 1.19%
[2]
  Percent Effect: -38.2%

## Cc1nc(N2CCCC2)nc2c1CCN(C(=O)CC1CC1)CC2
[1]
  Percent Effect: -1.6%
[2]
  Percent Effect: -20.8%

## CC(NC(=O)NCCn1ccnc1)c1ccc2c(c1)NC(=O)CO2 (stereo not drawn)
[1]
  Percent Effect: 0.942%
[2]
  Percent Effect: 5.67%

## Cc1cc(C)n(CC2CN(Cc3nc(-c4ccco4)no3)CCO2)n1 (stereo not drawn)
[1]
  Percent Effect: 1.64%
[2]
  Percent Effect: -16.4%

## Cc1cccc(-n2c(C)cc(C(=O)N3CCn4c(C)nnc4C3)c2C)c1
[1]
  Percent Effect: 3.51%
[2]
  Percent Effect: 36.2%

## COCCNC(=O)Cn1nc(C(C)C)c2cnn(C(C)(C)C)c2c1=O
[1]
  Percent Effect: -1.87%
[2]
  Percent Effect: 5.6%

## Cc1ccc(C(=O)N2CCN(CCc3cccs3)CC2)c(=O)[nH]1
[1]
  Percent Effect: -1.83%
[2]
  Percent Effect: -29.5%

## Cc1noc(C)c1CN(C)C(=O)c1ccc(NC2CC2)nc1
[1]
  Percent Effect: 5.06%
[2]
  Percent Effect: 26.3%

## COc1cccc2c1ccn2CCNC(=O)C(C)C
[1]
  Percent Effect: 6.33%
[2]
  Percent Effect: -17%

## CCOc1ccccc1OC1CCN(C(=O)c2nc(=O)[nH][nH]2)CC1
[1]
  Percent Effect: -1.63%
[2]
  Percent Effect: -11.2%

## COCc1n[nH]/c(=N/C(=O)COc2cnc(C)cc2O)s1
[1]
  Percent Effect: -2.13%
[2]
  Percent Effect: -48.9%

## Cc1nnc(NC(=O)NC2CCOc3ccccc32)s1 (stereo not drawn)
[1]
  Percent Effect: 1.16%
[2]
  Percent Effect: -1.42%

## CC(=O)Nc1nc(C2CCN(CC(N)=O)CC2)cs1
[1]
  Percent Effect: -7.79%
[2]
  Percent Effect: -8.65%

## Cc1cc2c(=O)n3c(nc2s1)CCN(Cc1cnc(C(C)C)nc1)CC3
[1]
  Percent Effect: 6.6%
[2]
  Percent Effect: 14.8%
